Data reported in PubChem BioAssay.
A number with no mark means an inactive call. Active and inactive are the calls of the source.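 Rule for the calls, unless noted: active = mean inhibition above 46.68%, the untreated control wells mean plus 3 SD; inactive = the rest.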

Key:
[1] = target: Nuclear receptor coactivator 1 (Homo sapiens) (UniProt Q15788); assay: SRC1 coactivator transcriptional activity inhibitors, confirmation, cell-based, luminescence, quadruplicate (AID 588820); details: HEK293 GAL4-SRC1 luciferase reporter, at 3.6 µM, stronger effect = higher value;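 note: 0% = DMSO wells and 100% = gossypol 36 µM treated wells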
Nuclear receptor coactivator 1 (Homo sapiens), sequence (Q15788 whole entry, looked up, the tested form may be a part): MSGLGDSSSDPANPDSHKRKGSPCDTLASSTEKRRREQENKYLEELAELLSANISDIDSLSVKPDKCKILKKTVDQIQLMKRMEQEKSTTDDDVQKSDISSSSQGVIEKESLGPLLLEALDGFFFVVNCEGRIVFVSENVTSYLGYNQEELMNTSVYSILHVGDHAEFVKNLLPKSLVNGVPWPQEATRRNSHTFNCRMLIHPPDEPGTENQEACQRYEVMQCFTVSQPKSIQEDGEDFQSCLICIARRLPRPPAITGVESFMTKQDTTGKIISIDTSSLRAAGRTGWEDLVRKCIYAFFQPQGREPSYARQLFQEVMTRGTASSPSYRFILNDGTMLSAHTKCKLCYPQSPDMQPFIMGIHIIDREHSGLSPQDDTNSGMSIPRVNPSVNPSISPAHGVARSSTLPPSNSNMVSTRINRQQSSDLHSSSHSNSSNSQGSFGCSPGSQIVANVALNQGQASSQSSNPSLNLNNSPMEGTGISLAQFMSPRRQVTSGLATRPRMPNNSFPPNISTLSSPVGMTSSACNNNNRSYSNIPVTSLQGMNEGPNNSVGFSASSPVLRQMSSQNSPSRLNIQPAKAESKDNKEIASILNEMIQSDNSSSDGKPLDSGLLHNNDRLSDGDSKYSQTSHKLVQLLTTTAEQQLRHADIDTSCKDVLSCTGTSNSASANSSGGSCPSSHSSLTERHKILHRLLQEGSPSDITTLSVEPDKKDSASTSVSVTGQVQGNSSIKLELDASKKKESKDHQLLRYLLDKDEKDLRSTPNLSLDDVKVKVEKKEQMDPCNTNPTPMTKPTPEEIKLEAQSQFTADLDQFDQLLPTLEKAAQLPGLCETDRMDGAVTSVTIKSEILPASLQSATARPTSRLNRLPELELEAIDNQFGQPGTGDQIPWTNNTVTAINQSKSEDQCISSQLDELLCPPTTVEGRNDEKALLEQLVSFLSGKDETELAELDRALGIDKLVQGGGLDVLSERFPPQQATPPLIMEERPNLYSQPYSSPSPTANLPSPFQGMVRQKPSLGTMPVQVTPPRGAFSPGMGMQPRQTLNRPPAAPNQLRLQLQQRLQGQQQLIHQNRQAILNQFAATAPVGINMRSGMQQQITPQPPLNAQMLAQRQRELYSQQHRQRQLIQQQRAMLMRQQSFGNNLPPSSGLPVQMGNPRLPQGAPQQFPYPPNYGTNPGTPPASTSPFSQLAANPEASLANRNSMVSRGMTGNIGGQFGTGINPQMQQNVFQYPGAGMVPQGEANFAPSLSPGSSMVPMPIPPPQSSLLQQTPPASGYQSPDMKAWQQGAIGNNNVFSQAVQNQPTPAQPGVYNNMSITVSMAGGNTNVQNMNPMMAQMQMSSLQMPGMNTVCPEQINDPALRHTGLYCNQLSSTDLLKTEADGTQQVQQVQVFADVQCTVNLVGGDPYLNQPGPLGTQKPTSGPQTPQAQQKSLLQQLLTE

[2] = VP16 transactivation inhibitors, counter-screen for SRC1 inhibitor project, cell-based, luminescence, high throughput (AID 588824; in the data active = inhibition above about 25%); details: cell-based VP16 transactivation luciferase luminescence; at 3.6 µM; stronger effect = higher value

Row | SMILES | inhibition [1] [%] | inhibition [2]
1 | COc1ccc(S(=O)(=O)Nc2ccc(F)c(Cl)c2)cc1OC | -9.19 | -10.6%
2 | CC1(C)CC(=O)c2sc(N)nc2C1 | -9.15 | 0.81%
3 | CCOC(=O)c1ccc(NC(=O)c2ccc(CN3CCc4ccccc4C3)cc2)cc1 | -48.8 | 30.4% (active)
4 | NS(=O)(=O)c1ccc(NC(=O)CCCCC(=O)Nc2ccc(S(N)(=O)=O)cc2)cc1 | -1.93 | -4.87%
5 | Cc1cccc(NC(=O)c2cc(S(=O)(=O)N(C)c3ccc(F)cc3)ccc2Cl)n1 | -17.6 | -4.3%
6 | COC(=O)C1CCCCN1C(=O)c1cc(COc2cccc3cnccc23)on1 (stereo unspecified) | 30.8 | 43.3% (active)
7 | CCOc1ncccc1C(=O)NC(C)CCc1ccccc1 (stereo unspecified) | 0.01 | -0.39%
8 | COc1ccccc1CCNC(=O)CCn1c(=O)c2cccn2c2ccc(F)cc21 | -9.66 | -15.2%
9 | Cc1sc2ncn3ncnc3c2c1C | 37.9 | 27.7% (active)
10 | Cc1c(C(=O)N2CCN(Cc3ccc4c(c3)OCO4)CC2)sc2ncnc(N3CCN(c4ccccc4)CC3)c12 | 11.3 | 19.7%
11 | O=C(O)c1cc(=O)[nH]c2ccc(S(=O)(=O)Nc3ccc(F)cc3)cc12 | -12.9 | 7.7%
12 | COc1ccc(O)c(C2(O)C(=O)c3ccccc3C2=O)c1 | -5.99 | 3.91%
13 | Cc1ccoc1C(=O)NCCNC(=O)c1occc1C | -20.6 | -15.1%
14 | COC(=O)N(NC(=O)C(O)(CCC(C)C)CCC(C)C)c1ccccc1 | 16.2 | 11.5%
15 | Cc1cc(C)cc(C(=O)Nc2cccc(NC(=O)c3ccco3)c2)c1 | -11.1 | 9.42%
16 | CC1(c2ccccc2)NC(=O)N(CC(=O)Nc2cc3c(cc2Br)OCCO3)C1=O (stereo unspecified) | -11.8 | -6.44%
17 | O=C(Nc1ccc(Oc2ccccc2)cc1)c1csc([C@@H]2O[C@H](CO)[C@@H](O)[C@H]2O)n1 | -12.9 | 19.7%

Row | SMILES | inhibition [1] [%] | inhibition [2]
18 | COc1ccc(C(=O)Nc2ccc(N3CCCCCC3)cc2)cc1S(=O)(=O)N1CCOCC1 | -2.46 | 18.2%
19 | CCc1ccc2oc(=O)cc(CN3CCN(Cc4ccccc4)CC3)c2c1 | -7.76 | 2.82%
20 | COc1ccccc1/C=C\C(=O)NCC(=O)N/N=C/c1cccc(OC)c1O | 26.9 | 14.2%
21 | O=C1NC(=S)N/C1=C/c1ccc2c(c1)OCO2 | 10.2 | 16.3%
22 | S=C1SCN(Cc2ccccn2)CN1Cc1ccco1 | -2.15 | -1.66%
23 | COc1ccc(NC(=O)c2cc3c(s2)CCC(C)C3)cc1S(=O)(=O)N1CCOCC1 (stereo unspecified) | 9.02 | 25.1%
24 | CC(OC(=O)CSCC(=O)Nc1ccc(Cl)cc1)C(=O)N(C)Cc1ccccc1 (stereo unspecified) | -7.38 | 1.96%
25 | COc1ccc(CCn2c(-c3ccco3)nc3ccccc3c2=O)cc1OC | -30.6 | -17.7%
26 | O=C(COc1ccc(F)cc1Cl)Nc1ccc(N2CCOCC2)cc1N1CCOCC1 | -16.6 | 2.25%
27 | CC(=O)NC(c1cc(Cl)c2cccnc2c1O)C1CC1 (stereo unspecified) | 30.9 | 8.51%
28 | O=C1CSc2ccc(S(=O)(=O)NCc3ccccc3)cc2N1 | -4.74 | -9.61%
29 | O=C(N/N=C/c1cc(Cl)ccc1O)c1ccccc1Br | 12.6 | 7.53%
30 | Cc1cn(Cc2ccccc2Cn2cc(C)c(=O)[nH]c2=O)c(=O)[nH]c1=O | -23.2 | -5.61%
31 | Cc1cccc(Oc2ncnc(N)c2[N+](=O)[O-])c1C | -14.1 | 5.89%
32 | COc1ccccc1CN(Cc1nc2ccccc2c(=O)[nH]1)S(=O)(=O)c1ccc2ccccc2c1 | -20.3 | -11.3%
33 | Cc1cc(C)cc(NS(=O)(=O)c2ccc3[nH]c(=O)ccc3c2)c1 | -17.7 | -3.07%
